About 83,000 compounds went through this panel and 20% of them were active in at least one assay; those are over-represented in the sample as a whole.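 Interpretation: 100, growth as untreated; towards 0, rising growth inhibition; 0, no net growth; 0 to -100, cell death. Compounds scoring below 10 were considered active.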 Activity calls are given as the source filed them.
The compounds below were run on LOX IMVI melanoma (assay: NCI-60 one-dose screen, 48 h (100 = growth as untreated, 0 = no growth, -100 = all killed)). Settings: 10 µM unless noted.
In the case of `NC(=O)CSSCC(N)=O`, the growth is reported as 100% (inactive). `C=C(C)[C@@H]1CC[C@]2(C(=O)N3CCN(C)CC3)CC[C@]3(C)[C@H](CC[C@@H]4[C@@]5(C)CC[C@H](O)C(C)(C)[C@@H]5CC[C@]43C)[C@@H]12` was tested, and the growth was -80.9% (active). For `O=C1Nc2cc(Cl)ccc2/C1=C\c1c(-c2ccc(F)cc2)nc2ccccn12`, the growth was 11.1% (inactive). With `CCc1ccc(-c2cn3ccnc3c(-c3ccc4ncn(Cc5ccccc5)c4c3)n2)cc1` the growth was 49.8% (inactive). In the case of `CCOC(=O)c1cc(C(=O)c2ccc(OC)c(OC)c2)n2ccc(/C=C/c3cc[n+](CC(=O)c4ccc(OC)c(OC)c4)cc3)cc12`, the growth is reported as 87.7% (inactive). `COc1cc(/C=C\c2cc(OC)c(OC)c(OC)c2)cc(NC(=O)/C=C/c2cc(OC)c(OC)c(OC)c2)c1OC` was tested, and the growth was 35.5% (inactive). In the case of `CN1C(N2CCN(S(=O)(=O)c3ccccc3)CC2)=NS(=O)(=O)c2ccccc21`, the growth is reported as 96% (inactive). `O=C1Nc2ccccc2/C1=C\c1c(-c2ccc(F)cc2)nc2ccccn12` was tested, and the growth was 68.3% (inactive). With `OCc1cnc2ccccc2c1NC1CCCCCC1` the growth was 89.2% (inactive). With `Oc1c(Cl)cc(Cl)c(Cl)c1CNCCNCc1c(O)c(Cl)cc(Cl)c1Cl` the growth was 6.53% (active). `CN1[C@@H]2CC[C@H]1/C(=C\c1ccccc1)C(=O)/C2=C/c1ccccc1` was tested, and the growth was 19.7% (inactive). `O=C1c2c(c3c4cccc(F)c4[nH]c3c3ccc4ccccc4c23)C(=O)N1O` was tested, and the growth was 18.4% (inactive). With `CN(C)CCC(=O)c1ccc([N+](=O)[O-])cc1` the growth was 111% (inactive). With `Cc1ccc(-c2nc3ccccn3c2/C=C2/C(=O)Nc3cc(Cl)ccc32)cc1` the growth was 53.8% (inactive). For `CC(=O)[C@@H]1CC[C@]2(C(N)=O)CC[C@]3(C)[C@H](CC[C@@H]4[C@@]5(C)CCCNC(C)(C)[C@@H]5CC[C@]43C)[C@@H]12`, the growth was 84.4% (inactive). In the case of `CC(C)N1C(=O)S/C(=C2/SC(=O)N(C(C)C)C2=O)C1=O`, the growth is reported as 91.9% (inactive). `NS(=O)(=O)c1ccc(CCN2C(=O)C3C(C2=O)C2(Cl)C(Cl)=C(Cl)C3(Cl)C2(Cl)Cl)cc1` (stereo unspecified) was tested, and the growth was 92.1% (inactive). With `Nc1c(S(=O)(=O)O)cc2c3c(cccc13)C(=O)OC2=O` the growth was 94.3% (inactive). With `O=C(CCN1CCCC1)c1ccc([N+](=O)[O-])cc1` the growth was 102% (inactive). `O=C1Nc2ccc(F)cc2/C1=C\c1c(-c2ccccc2)nc2ccccn12` was tested, and the growth was 64.1% (inactive). With `O=Cc1ccc(-c2cn3ccnc3c(-c3ccc4ncn(Cc5ccccc5)c4c3)n2)cc1` the growth was 53.1% (inactive). `N#C/C(=C\c1ccc(C(F)(F)F)cc1)c1cc2ccccc2[nH]1` was tested, and the growth was 99.7% (inactive). `O=C1c2cccc3c(-c4ccc5c(c4)ncn5C4CCCCC4)ccc(c23)C(=O)N1c1nc2ccccc2s1` was tested, and the growth was 84.8% (inactive). In the case of `Cc1cccc(-c2cn3ccnc3c(-c3ccc4ncn(Cc5ccccc5)c4c3)n2)c1`, the growth is reported as 85.2% (inactive). For `CCOC(=O)C1=C(CCl)NC(=O)NC1c1ccc2c(c1)OCO2` (stereo unspecified), the growth was 21% (inactive). In the case of `CCCN1[C@@H]2CC[C@H]1/C(=C\c1ccc(OC)c(OC)c1)C(=O)/C2=C/c1ccc(OC)c(OC)c1`, the growth is reported as 32.5% (inactive). `COc1ccc(C(=O)C2C(C#N)C(C#N)C3c4ccccc4C=CN23)cc1` (stereo unspecified) was tested, and the growth was 87.8% (inactive). With `O=C(C[n+]1cccc2ccccc21)c1ccc(O)c(O)c1` the growth was 28.3% (inactive). `COc1ccc(C(=O)c2nc3ccccc3n2CC(=O)c2ccc(F)cc2)cc1` was tested, and the growth was 94.5% (inactive). In the case of `CC(=O)[C@@H]1CC[C@]2(CO)CC[C@]3(C)[C@H](CC[C@@H]4[C@@]5(C)CCCNC(C)(C)[C@@H]5CC[C@]43C)[C@@H]12`, the growth is reported as 95.6% (inactive). In the case of `NS(=O)(=O)c1ccc(CCN2C(=O)C=CC2=O)cc1`, the growth is reported as 97% (inactive). In the case of `Nc1ccccc1NC(=O)c1ccc(-n2nc(-c3ccccc3)c3ccccc32)cc1`, the growth is reported as 79.7% (inactive). For `N#CC1C(C#N)C2c3ccccc3C=CN2C1C(=O)c1ccc(Br)cc1` (stereo unspecified), the growth was 92.2% (inactive). In the case of `O=C(CNCCN1CCOCC1)N1c2cccc3cccc(c23)N(C(=O)CNCCN2CCOCC2)C1c1cn(-c2ccccc2)nc1-c1cccc([N+](=O)[O-])c1`, the growth is reported as 53.9% (inactive). In the case of `C=C(C)[C@@H]1CC[C@]2(C(=O)N[C@H](CO)Cc3ccccc3)CC[C@]3(C)[C@H](CC[C@@H]4[C@@]5(C)CCCNC(C)(C)[C@@H]5CC[C@]43C)[C@@H]12`, the growth is reported as -86.2% (active). For `O=C1c2cccc3c(-c4ccc5c(c4)ncn5C4CCCCC4)ccc(c23)C(=O)N1CCO`, the growth was 87.4% (inactive). With `O=C(/C(=C\c1ccc([N+](=O)[O-])cc1)S(=O)Cc1ccc(F)cc1)c1ccc(F)cc1` (stereo unspecified) the growth was -52.1% (active). For `NNC(=O)c1ccc(-n2nc(-c3ccccc3)c3ccccc32)cc1`, the growth was 68.2% (inactive).

What follows are compounds tested on SK-MEL-28 melanoma in the same assay as above. Settings: 10 µM unless noted.
`NC(=O)CSSCC(N)=O` was tested, and the growth was 109% (inactive). For `C=C(C)[C@@H]1CC[C@]2(C(=O)N3CCN(C)CC3)CC[C@]3(C)[C@H](CC[C@@H]4[C@@]5(C)CC[C@H](O)C(C)(C)[C@@H]5CC[C@]43C)[C@@H]12`, the growth was -85.1% (active). In the case of `O=C1Nc2cc(Cl)ccc2/C1=C\c1c(-c2ccc(F)cc2)nc2ccccn12`, the growth is reported as 28.2% (inactive). `CCc1ccc(-c2cn3ccnc3c(-c3ccc4ncn(Cc5ccccc5)c4c3)n2)cc1` was tested, and the growth was 80.9% (inactive). `CCOC(=O)c1cc(C(=O)c2ccc(OC)c(OC)c2)n2ccc(/C=C/c3cc[n+](CC(=O)c4ccc(OC)c(OC)c4)cc3)cc12` was tested, and the growth was 104% (inactive). For `COc1cc(/C=C\c2cc(OC)c(OC)c(OC)c2)cc(NC(=O)/C=C/c2cc(OC)c(OC)c(OC)c2)c1OC`, the growth was 47.6% (inactive). In the case of `CN1C(N2CCN(S(=O)(=O)c3ccccc3)CC2)=NS(=O)(=O)c2ccccc21`, the growth is reported as 103% (inactive). In the case of `O=C1Nc2ccccc2/C1=C\c1c(-c2ccc(F)cc2)nc2ccccn12`, the growth is reported as 87.2% (inactive). `OCc1cnc2ccccc2c1NC1CCCCCC1` was tested, and the growth was 102% (inactive). `Oc1c(Cl)cc(Cl)c(Cl)c1CNCCNCc1c(O)c(Cl)cc(Cl)c1Cl` was tested, and the growth was 21.4% (inactive). In the case of `CN1[C@@H]2CC[C@H]1/C(=C\c1ccccc1)C(=O)/C2=C/c1ccccc1`, the growth is reported as 70.9% (inactive). With `O=C1c2c(c3c4cccc(F)c4[nH]c3c3ccc4ccccc4c23)C(=O)N1O` the growth was 58.5% (inactive). In the case of `CN(C)CCC(=O)c1ccc([N+](=O)[O-])cc1`, the growth is reported as 104% (inactive). In the case of `Cc1ccc(-c2nc3ccccn3c2/C=C2/C(=O)Nc3cc(Cl)ccc32)cc1`, the growth is reported as 91.8% (inactive). For `CC(=O)[C@@H]1CC[C@]2(C(N)=O)CC[C@]3(C)[C@H](CC[C@@H]4[C@@]5(C)CCCNC(C)(C)[C@@H]5CC[C@]43C)[C@@H]12`, the growth was 95.8% (inactive). With `CC(C)N1C(=O)S/C(=C2/SC(=O)N(C(C)C)C2=O)C1=O` the growth was 105% (inactive). For `NS(=O)(=O)c1ccc(CCN2C(=O)C3C(C2=O)C2(Cl)C(Cl)=C(Cl)C3(Cl)C2(Cl)Cl)cc1` (stereo unspecified), the growth was 108% (inactive). With `Nc1c(S(=O)(=O)O)cc2c3c(cccc13)C(=O)OC2=O` the growth was 115% (inactive). In the case of `O=C(CCN1CCCC1)c1ccc([N+](=O)[O-])cc1`, the growth is reported as 104% (inactive). In the case of `O=C1Nc2ccc(F)cc2/C1=C\c1c(-c2ccccc2)nc2ccccn12`, the growth is reported as 85.1% (inactive). For `O=Cc1ccc(-c2cn3ccnc3c(-c3ccc4ncn(Cc5ccccc5)c4c3)n2)cc1`, the growth was 92.5% (inactive). For `N#C/C(=C\c1ccc(C(F)(F)F)cc1)c1cc2ccccc2[nH]1`, the growth was 102% (inactive). With `O=C1c2cccc3c(-c4ccc5c(c4)ncn5C4CCCCC4)ccc(c23)C(=O)N1c1nc2ccccc2s1` the growth was 96.6% (inactive). In the case of `Cc1cccc(-c2cn3ccnc3c(-c3ccc4ncn(Cc5ccccc5)c4c3)n2)c1`, the growth is reported as 101% (inactive). `CCOC(=O)C1=C(CCl)NC(=O)NC1c1ccc2c(c1)OCO2` (stereo unspecified) was tested, and the growth was 45.6% (inactive). With `CCCN1[C@@H]2CC[C@H]1/C(=C\c1ccc(OC)c(OC)c1)C(=O)/C2=C/c1ccc(OC)c(OC)c1` the growth was 73.2% (inactive). For `COc1ccc(C(=O)C2C(C#N)C(C#N)C3c4ccccc4C=CN23)cc1` (stereo unspecified), the growth was 98.9% (inactive). `O=C(C[n+]1cccc2ccccc21)c1ccc(O)c(O)c1` was tested, and the growth was 84.7% (inactive). For `COc1ccc(C(=O)c2nc3ccccc3n2CC(=O)c2ccc(F)cc2)cc1`, the growth was 80.2% (inactive). With `CC(=O)[C@@H]1CC[C@]2(CO)CC[C@]3(C)[C@H](CC[C@@H]4[C@@]5(C)CCCNC(C)(C)[C@@H]5CC[C@]43C)[C@@H]12` the growth was 113% (inactive). `NS(=O)(=O)c1ccc(CCN2C(=O)C=CC2=O)cc1` was tested, and the growth was 107% (inactive). In the case of `Nc1ccccc1NC(=O)c1ccc(-n2nc(-c3ccccc3)c3ccccc32)cc1`, the growth is reported as 99.7% (inactive). `N#CC1C(C#N)C2c3ccccc3C=CN2C1C(=O)c1ccc(Br)cc1` (stereo unspecified) was tested, and the growth was 102% (inactive). With `O=C(CNCCN1CCOCC1)N1c2cccc3cccc(c23)N(C(=O)CNCCN2CCOCC2)C1c1cn(-c2ccccc2)nc1-c1cccc([N+](=O)[O-])c1` the growth was 64% (inactive). For `C=C(C)[C@@H]1CC[C@]2(C(=O)N[C@H](CO)Cc3ccccc3)CC[C@]3(C)[C@H](CC[C@@H]4[C@@]5(C)CCCNC(C)(C)[C@@H]5CC[C@]43C)[C@@H]12`, the growth was -92.3% (active). `O=C1c2cccc3c(-c4ccc5c(c4)ncn5C4CCCCC4)ccc(c23)C(=O)N1CCO` was tested, and the growth was 116% (inactive). With `O=C(/C(=C\c1ccc([N+](=O)[O-])cc1)S(=O)Cc1ccc(F)cc1)c1ccc(F)cc1` (stereo unspecified) the growth was 23.2% (inactive). With `NNC(=O)c1ccc(-n2nc(-c3ccccc3)c3ccccc32)cc1` the growth was 83.9% (inactive).

From PubChem BioAssay (NCI)
